For orientation: Inhibition means the percentage by which the read-out fell short of the control. Read a high Inhibition as strong suppression.

Common to all, as to type: functional
Test [1] deals with Plasmodium falciparum. The experiment in a line: GSK_TCMDC: Inhibition of Plasmodium falciparum 3D7 in whole red blood cells, using parasite LDH activity as an index of growth. Test compounds present at 2uM.
Test [2] concerns Plasmodium falciparum. Description: GSK_TCMDC: Inhibition of Plasmodium falciparum Dd2 in whole red blood cells, using parasite LDH activity as an index of growth. Test compounds present at 2uM.
In another test the test system is HepG2. The experiment in a line: GSK_TCMDC: Percent inhibition of human HepG2 cell line. Test compounds present at 10uM.

As to `O=C(Nc1ccc(F)cc1F)NC1CCN(CCCCCNC(=O)C2CC2c2ccc(Cl)c(Cl)c2)CC1` (stereo not given), the Inhibition is given as 100% in the test with Plasmodium falciparum [1], 32% in the test on Plasmodium falciparum [2] and 41% in the test on HepG2.
In the case of `O=C(c1cccc(-c2ccc(-c3nc4cc(C(F)(F)F)ccc4[nH]3)cc2)c1)N1CCCCC1CN1CCC(O)C1` (stereo not given), the Inhibition in the test with Plasmodium falciparum [1] was determined as 92%; in the test on Plasmodium falciparum [2], 100%; in the test on HepG2, 19%.
Consider `O=C(O)C(F)(F)F.Oc1ccc(CCNc2nc(NCCCOc3ccccc3-c3ccncc3)nc(N3CCNCC3)n2)cc1`, for which the Inhibition in the test with Plasmodium falciparum [1] came out at 96%; in the test with Plasmodium falciparum [2] it was 0%; in the test on HepG2, 8%.
With `O=C(NCCCCN1CCCC2c3cccc(O)c3CCC21)c1ccc(-c2ccccc2)cc1` (stereo not given), the Inhibition with Plasmodium falciparum [1] stood at 93%; in the test on Plasmodium falciparum [2], 4%; with HepG2, 18%.
For the compound `COc1ccc2c(OC)ccc(CNCCCCCCNCc3ccc(OC)c4ccc(OC)cc34)c2c1.CS(=O)(=O)O`, the Inhibition in the test on Plasmodium falciparum [1] was found to be 100%; in the test on Plasmodium falciparum [2], 98%; with HepG2 it was 100%.
On to `CCN(CCCN1CCCCC1)c1cc(C)nc(Nc2ccc(Br)cc2F)n1.O=C(O)C(F)(F)F`, for which the Inhibition in the test with Plasmodium falciparum [1] is reported as 95%; in the test with Plasmodium falciparum [2], 24%; with HepG2, 32%.
The corresponding values for `Fc1ccc2[nH]c(-c3cccc(-c4ccc(CNCCc5ccncc5)cc4)c3)nc2c1.O=C(O)C(F)(F)F` are 99%, 100% and 44%.
On to `O=C(O)C(F)(F)F.O=S(=O)(NC1CCN(c2ccnc3cc(Cl)ccc23)C1)c1cccc(F)c1` (stereo not given), for which the values for the Inhibition in the test on Plasmodium falciparum [1], with Plasmodium falciparum [2] and in the test on HepG2 were 98%, 88% and 19%, respectively.
The corresponding values for `COc1ccc(NC(=O)[C@H](CC(C)C)Nc2cc(C)nc(NCC3CCCCC3)n2)cc1.O=C(O)C(F)(F)F` are 100%, 92% and 7%.
The corresponding values for `CN(C)c1ccc(N2C(N)=NC(N)=NC23CCCC3)cc1.Cl` are 97%, 0% and 1%.
The corresponding values for `Cl.N=c1n(CCN2CCCCC2)c2ccccc2n1CC(O)c1cccc(Br)c1` (stereo not given) are 86%, 33% and 25%.
For the compound `O=C(/C=C/c1ccc(Cl)c(Cl)c1)NCCCCCCN1CCN(C(=O)Nc2ccc(Cl)c(C(F)(F)F)c2)CC1`, the values for the Inhibition in the test on Plasmodium falciparum [1], in the test on Plasmodium falciparum [2] and with HepG2 were 99%, 43% and 47%, respectively.
On to `NS(=O)(=O)c1ccc(CNc2ccc3ncc(-c4ccc(OC(F)(F)F)cc4)n3n2)cc1`, for which the Inhibition in the test with Plasmodium falciparum [1] is on record as 97%; in the test with Plasmodium falciparum [2] it was 99%; in the test with HepG2, 10%.
The corresponding values for `C[C@H](NC(=O)c1c(CN2CCC(N3CCCCC3)CC2)c(-c2ccccc2)nc2cc(O)ccc12)C1CCCCC1` are 99%, 72% and 77%.
For `CNS(=O)(=O)CCNCc1ccc(-c2ccc3ncnc(Nc4ccc(OCc5ccccc5)cc4)c3c2)o1` the same measures were 100%, 26% and 19%.
For `Cc1ccc(C(=O)NC2CC2)cc1-c1ccc2c(cnn2S(=O)(=O)c2ccc(F)cc2)c1` the same measures were 93%, 69% and 7%.
With `CN(C)c1ccc(-c2ccc(C(=O)NC3CCN(Cc4ccccc4)CC3)s2)cc1.O=C(O)C(F)(F)F`, the Inhibition with Plasmodium falciparum [1] was 92%; in the test with Plasmodium falciparum [2] it was 10%; in the test with HepG2, 20%.
The corresponding values for `Cc1cc(N[C@@H](C)C(=O)Nc2ccccc2)nc(NCCc2ccc(F)cc2)n1.O=C(O)C(F)(F)F` are 100%, 43% and 33%.
For `COc1cc(Nc2nccc(N3CCC(NC(=O)c4cccc(C#N)c4)C3)n2)cc(OC)c1OC` (stereo not given) the same measures were 91%, 76% and 13%.
For `Oc1ccc2nc(NCCCc3ccccc3)nc(NCCc3ccccc3)c2c1` the same measures were 99%, 88% and 31%.
Turning to `O=C(NC1CC1)C1CCN(Cc2cc3ccccc3n2Cc2ccc(Cl)cc2)CC1`, the Inhibition in the test with Plasmodium falciparum [1] is 95%; with Plasmodium falciparum [2], 96%; in the test with HepG2, 16%.
For `Br.CC=CCON1C(=N)NC(=N)NC1(C)C` the same measures were 94%, 1% and 57%.
For `COc1ccccc1C1CCN(C2CCC(NC(=O)c3cc4ccccc4[nH]3)CC2)CC1` (stereo not given) the same measures were 88%, 7% and 49%.
As to `Cl.N#Cc1ccc2c(c1)CCN(CCC1CCC(NC(=O)c3cccc(-c4ccc(F)cc4)c3)CC1)CC2` (stereo not given), the Inhibition in the test on Plasmodium falciparum [1] is on record as 92%; in the test on Plasmodium falciparum [2] it was 10%; in the test with HepG2, 32%.
The corresponding values for `CCCCCCCN(Cc1ccc(OC(C)(C)C(=O)OCC)cc1)C(=O)Nc1ccccc1OCC` are 93%, 94% and 0%.
Consider `N#Cc1cncc(-c2nc3c(N4CCC(N5CCCC5)CC4)cccc3n2CCNCc2ccccc2)c1.O=C(O)C(F)(F)F`, for which the Inhibition in the test with Plasmodium falciparum [1] is listed as 100%; in the test with Plasmodium falciparum [2] it was 58%; in the test with HepG2 it was 3%.
For the compound `Cc1nc(N)nc(N)c1-c1ccc(Br)cc1`, the Inhibition is 98% in the test on Plasmodium falciparum [1], 1% with Plasmodium falciparum [2] and 46% in the test with HepG2.
Turning to `CCN(CC)CCN(Cc1ccc(-c2ccc(C(F)(F)F)cc2)cc1)C(=O)Cn1c(CCc2ccc(F)c(F)c2F)nc(=O)c2ccccc21.O=C(O)C(O)C(O)C(=O)O`, the results for the Inhibition in the test with Plasmodium falciparum [1], with Plasmodium falciparum [2] and with HepG2 were 97%, 66% and 38%, respectively.
With `COc1cc2ncnc(Nc3ccc4nc(Cc5ccccc5)[nH]c4c3)c2cc1OC.Cl`, the Inhibition in the test on Plasmodium falciparum [1] worked out at 87%; in the test with Plasmodium falciparum [2], 28%; in the test on HepG2, 0%.
Turning to `N#Cc1cccc(NC(=O)Nc2cccc(OC3CCN(Cc4ccccc4)CC3)c2)c1.O=C(O)C(F)(F)F`, the figures for the Inhibition in the test on Plasmodium falciparum [1], with Plasmodium falciparum [2] and with HepG2 were 100%, 48% and 5%, respectively.
For the compound `C[C@H](NC(=O)c1c(CN2CCC(N3CCCCC3=O)CC2)c(-c2cccs2)nc2ccccc12)C1CCCCC1`, the values for the Inhibition in the test with Plasmodium falciparum [1], with Plasmodium falciparum [2] and in the test on HepG2 were 91%, 73% and 8%, respectively.
In the case of `CN(C)CCNC(=O)c1ccc2c(c1)n(C1CCN(S(=O)(=O)c3ccc(-c4ccccc4)cc3)CC1)c(=O)n2CC1CCCCC1`, the Inhibition in the test with Plasmodium falciparum [1] is reported as 100%; in the test on Plasmodium falciparum [2], 66%; with HepG2, 47%.
Turning to `CCCCCNc1nc2nc(N)nc(N)c2nc1-c1ccccc1.Cl`, the values for the Inhibition in the test with Plasmodium falciparum [1], in the test on Plasmodium falciparum [2] and with HepG2 were 91%, 0% and 9%, respectively.
For `O=C(O)C(F)(F)F.c1cncc(CCNCc2ccc(-c3ccc(-c4nc5ccccc5[nH]4)s3)cc2)c1` the same measures were 100%, 99% and 35%.
For `Br.CCCCCCn1c2c(c(=N)c3c1CCC3)CCCC2` the same measures were 99%, 76% and 31%.
`Cc1cnc2cc3c(cc2c1N1CCN(C)CC1)NCC3`: the Inhibition in the test on Plasmodium falciparum [1] is 100%; in the test with Plasmodium falciparum [2] it was 69%; in the test on HepG2 it was 12%.
The corresponding values for `CS(=O)(=O)Cc1ccc(Nc2nccc(-c3c(-c4cccc(NC(=O)c5c(F)cccc5F)c4)nn4ccccc34)n2)cc1` are 99%, 75% and 78%.
The corresponding values for `COc1ccc2nccc([C@@H](O)CN3C4CCC3CC(NCc3ccc5c(n3)NC(=O)CS5)C4)c2n1.Cl` (stereo not given in full) are 99%, 11% and 0%.
On to `Clc1ccc(CNc2nc(NCCc3c[nH]cn3)nc(NC3CCCCC3)n2)cc1`, for which the Inhibition in the test on Plasmodium falciparum [1] is 100%; in the test with Plasmodium falciparum [2] it was 1%; in the test on HepG2 it was 0%.
The corresponding values for `CCC(C)(C)c1ccc(N2C(N)=NC(N)=NC2(C)C)cc1.Cl` are 91%, 4% and 40%.
The corresponding values for `Cl.c1ccc2c(c1)ncn2-c1ccnc(Nc2ccncc2)n1` are 89%, 80% and 0%.
Turning to `COc1cccc2c(Oc3ccccc3C)ccnc12`, the Inhibition in the test on Plasmodium falciparum [1] was 85%; in the test with Plasmodium falciparum [2] it was 45%; in the test on HepG2 it was 0%.
As to `Cc1cc(N[C@@H](CC(C)C)C(=O)NCCOc2ccccc2)nc(NCCc2ccccc2)n1.O=C(O)C(F)(F)F`, the results for the Inhibition in the test with Plasmodium falciparum [1], in the test with Plasmodium falciparum [2] and in the test with HepG2 were 94%, 29% and 13%, respectively.
For `COc1cccc(-c2cnc(-c3ccncc3)nc2C2CCN(Cc3ccc(NC(C)=O)cc3)CC2)c1` the same measures were 89%, 0% and 17%.
For `CCOC(=O)NCC(=O)Nc1cccc(-c2cccc(-c3nc4cc(C(F)(F)F)ccc4[nH]3)c2)c1` the same measures were 91%, 34% and 59%.
For the compound `Cc1cccc2nc(-c3cccc(-c4ccc(NC(=O)Cc5c[nH]cn5)cc4)c3)[nH]c12`, the values for the Inhibition with Plasmodium falciparum [1], in the test on Plasmodium falciparum [2] and in the test on HepG2 were 100%, 93% and 4%, respectively.
For `CC(Oc1c(C2CCN(CCCCNC(=O)c3ccc(-c4ccc(Cl)cc4)cc3)CC2)ccc2c1CCCC2)C(N)=O` (stereo not given) the same measures were 99%, 16% and 100%.
For `CCc1ccc(CN2CCC(CNC(=O)c3cc(-c4ccccc4Cl)cs3)C2)cc1.O=C(O)C(F)(F)F` (stereo not given) the same measures were 98%, 0% and 14%.
The corresponding values for `COCCN(C)c1ccc(C(=O)Nc2ccccc2)cc1NS(=O)(=O)Cc1ccccc1.O=C(O)C(F)(F)F` are 92%, 47% and 2%.
With `CC(C)(C)c1ccc(/C=C/C(=O)NCCCCCN2CCC(c3c[nH]c4ccccc34)CC2)cc1`, the values for the Inhibition with Plasmodium falciparum [1], with Plasmodium falciparum [2] and in the test on HepG2 were 91%, 12% and 70%, respectively.
For the compound `CS(=O)(=O)c1ccc(-c2nc(NCC3CCCCC3)cc(C(F)(F)F)n2)cc1`, the Inhibition in the test on Plasmodium falciparum [1] turned out to be 83%; with Plasmodium falciparum [2] it was 76%; with HepG2, 0%.
The corresponding values for `Cc1ccc(CNC(=O)c2cc3c(=O)n4ccccc4nc3n(CCCN3CCOCC3)c2=N)cc1` are 92%, 5% and 21%.
The corresponding values for `CN(c1ccc2c(c1)nc(NC(=O)C1(c3cc(F)ccc3F)CC1)n2C)c1ccnc(Nc2cccc(CS(C)(=O)=O)c2)n1.O=C(O)C(F)(F)F` are 89%, 46% and 42%.
For `COc1cccc(C(=O)Nc2sc3c(c2C(N)=O)CCCC3)c1OC` the same measures were 99%, 8% and 6%.
Consider `CN1CCc2cc(Br)c(O)cc2C1Cc1ccccc1Cl.Cl` (stereo not given), for which the values for the Inhibition in the test with Plasmodium falciparum [1], with Plasmodium falciparum [2] and in the test on HepG2 were 98%, 88% and 2%, respectively.
The corresponding values for `CC(C)N(Cc1ccc(-c2ccc(C(F)(F)F)cc2)cc1)C(=O)Cn1c(SCc2cccc(F)c2F)cc(=O)c2cc(CN3CCCCC3)ccc21.Cl` are 100%, 59% and 97%.
For `O=C(Nc1ccc(N2CCCCC2)c(Cl)c1)c1nc[nH]n1` the same measures were 93%, 93% and 0%.
`COc1ccc(NC(=O)Nc2ccc(-c3ccncc3)c(Cl)c2)cc1N1CCN(C)CC1`: the Inhibition is 98% in the test on Plasmodium falciparum [1], 62% in the test on Plasmodium falciparum [2] and 19% with HepG2.
The corresponding values for `Cc1cc(C(=O)Nc2ccc(C)c(-c3nc(N(C(=O)c4ccc(F)c(C)c4)C4CCNCC4)nc4c3ccc(=O)n4-c3c(F)cccc3F)c2)ccc1F` are 99%, 99% and 4%.
For the compound `Cc1cccc2nc(-c3ccc(-c4ccc(CN5CCN(CCC#N)CC5)cc4)cc3)[nH]c12.O=C(O)C(F)(F)F`, the Inhibition with Plasmodium falciparum [1] is recorded as 91%; with Plasmodium falciparum [2] it was 27%; in the test on HepG2, 48%.

Values taken from ChEMBL document CHEMBL1157539, “Thousands of chemical starting points for antimalarial lead identification” (Nature, 2010).
